Out of some 5,500 compounds screened, about 2,000 (36%) were called active. Inconclusive results (about 18%) are left out. Rule as the data show it: active = normalized growth mostly below about 0.91 (no sharp cut-off); inconclusive = no clear call, values can overlap the other calls; inactive = mostly above about 0.92. Some of the results follow.
Experiment: chemical genetic growth profiling, strain panel (AID 1159580);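 also: tested at 20 µM; growth read once vehicle control cultures reached saturation at 30 °C; 1 = growth at the plate median or of vehicle wells; lower values mean less growth of the strain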
Details: S. cerevisiae deletion strains, growth OD

Measured: normalized growth

O=C1c2cccc(O)c2C(=O)c2c(O)cccc21
active: locus YJR043C, strain POL32, stronger effect = lower value 0.767 | locus YJR066W, strain TOR1, stronger effect = lower value 0.796 | locus YKL009W, strain mrt4, stronger effect = lower value 0.844 | locus YKL160W, strain elf1, stronger effect = lower value 0.835 | locus YKL190W, strain CNB1, stronger effect = lower value 0.697 | locus YKR001C, strain vps1, stronger effect = lower value 0.405 | locus YLR027C, strain aat2, stronger effect = lower value 0.878 | locus YLR039C, strain RIC1, stronger effect = lower value 0.178 | locus YLR058C, strain SHM2, stronger effect = lower value 0.684 | locus YLR221C, strain rsa3, stronger effect = lower value 0.856 | locus YLR258W, strain gsy2, stronger effect = lower value 0.909 | locus YLR262C, strain YPT6 (second series), stronger effect = lower value 0.406 | locus YLR262C, strain YPT6, stronger effect = lower value 0.24 | locus YLR268W, strain sec22, stronger effect = lower value 0.606 | locus YLR320W, strain mms22, stronger effect = lower value 0.435 | locus YLR330W, strain CHS5, stronger effect = lower value 0.688 | locus YLR371W, strain rom2, stronger effect = lower value 0.789 | locus YLR418C, strain cdc73, stronger effect = lower value 0.401 | locus YML016C, strain PPZ1, stronger effect = lower value 0.82 | locus YML032C, strain rad52, stronger effect = lower value 0.291 | locus YML120C, strain ndi1, stronger effect = lower value 0.866 | locus YML124C, strain tub3, stronger effect = lower value 0.802 | locus YMR058W, strain fet3, stronger effect = lower value 0.747 | locus YMR078C, strain ctf18, stronger effect = lower value 0.841 | locus YMR223W, strain ubp8, stronger effect = lower value 0.668 | locus YMR231W, strain pep5, stronger effect = lower value 0.882 | locus YMR263W, strain SAP30, stronger effect = lower value 0.756 | locus YNL067W, strain RPL9B, stronger effect = lower value 0.699 | locus YNL071W, strain lat1, stronger effect = lower value 0.831 | locus YNL128W, strain TEP1, stronger effect = lower value 0.638 | locus YNL153C, strain GIM3, stronger effect = lower value 0.568 | locus YNL209W, strain ssb2, stronger effect = lower value 0.879 | locus YNL233W, strain BNI4, stronger effect = lower value 0.729 | locus YNL248C, strain rpa49, stronger effect = lower value 0.55 | locus YNL250W, strain rad50, stronger effect = lower value 0.463 | locus YNL271C, strain bni1, stronger effect = lower value 0.847 | locus YNL298W, strain CLA4, stronger effect = lower value 0.823 | locus YNL307C, strain MCK1, stronger effect = lower value 0.669 | locus YNL322C, strain KRE1, stronger effect = lower value 0.803 | locus YNR052C, strain pop2, stronger effect = lower value 0.59 | locus YOL147C, strain pex11, stronger effect = lower value 0.749 | locus YOR001W, strain rrp6, stronger effect = lower value 0.855 | locus YOR061W, strain CKA2, stronger effect = lower value 0.847 | locus YOR069W, strain VPS5, stronger effect = lower value 0.79 | locus YOR070C, strain gyp1, stronger effect = lower value 0.874 | locus YOR083W, strain WHI5, stronger effect = lower value 0.793 | locus YOR106W, strain vam3, stronger effect = lower value 0.577 | locus YOR136W, strain idh2, stronger effect = lower value 0.845 | locus YOR144C, strain elg1, stronger effect = lower value 0.886 | locus YOR184W, strain ser1, stronger effect = lower value 0.375 | locus YOR270C, strain vph1, stronger effect = lower value 0.364 | locus YOR290C, strain snf2, stronger effect = lower value 0.796 | locus YPL051W, strain arl3, stronger effect = lower value 0.737 | locus YPL106C, strain sse1, stronger effect = lower value 0.705 | locus YPL240C, strain hsp82, stronger effect = lower value 0.909 | locus YPL241C, strain CIN2, stronger effect = lower value 0.847 | locus YPR163C, strain tif3, stronger effect = lower value 0.775 | locus YPR167C, strain met16, stronger effect = lower value 0.851 | strain wtn01, stronger effect = lower value 0.752
inactive: locus YKL068W, stronger effect = lower value 0.967 | locus YKL085W, strain MDH1 (second series), stronger effect = lower value 0.944 | locus YKL085W, strain MDH1, stronger effect = lower value 0.944 | locus YKR026C, strain gcn3, stronger effect = lower value 0.97 | locus YKR091W, strain srl3, stronger effect = lower value 0.97 | locus YLL001W, strain dnm1, stronger effect = lower value 0.903 | locus YLL026W, stronger effect = lower value 0.941 | locus YLL041C, strain sdh2, stronger effect = lower value 0.953 | locus YLR102C, strain apc9, stronger effect = lower value 0.961 | locus YLR113W, strain HOG1, stronger effect = lower value 1 | locus YLR342W, strain FKS1 (second series), stronger effect = lower value 0.923 | locus YLR342W, strain FKS1, stronger effect = lower value 0.975 | locus YLR357W, strain rsc2, stronger effect = lower value 0.995 | locus YLR384C, strain iki3, stronger effect = lower value 0.936 | locus YMR125W, strain sto1, stronger effect = lower value 0.959 | locus YMR129W, stronger effect = lower value 0.972 | locus YMR205C, strain PFK2, stronger effect = lower value 0.96 | locus YMR307W, strain GAS1, stronger effect = lower value 0.677 | locus YNL183C, strain NPR1, stronger effect = lower value 0.836 | locus YNL322C, strain KRE1 (second series), stronger effect = lower value 0.965 | locus YNR049C, strain mso1, stronger effect = lower value 0.942 | locus YOL012C, strain htz1 0.695 | locus YOR080W, strain dia2, stronger effect = lower value 0.948 | locus YOR231W, strain MKK1, stronger effect = lower value 0.895 | locus YOR265W, strain rbl2, stronger effect = lower value 0.935 | locus YOR316C, strain cot1, stronger effect = lower value 0.941 | locus YPL078C, strain atp4, stronger effect = lower value 0.897 | locus YPL256C, strain CLN2, stronger effect = lower value 0.996 | locus YPR119W, strain clb2, stronger effect = lower value 0.931 | locus YPR141C, strain kar3, stronger effect = lower value 0.966
